Shown is part of a subset that was picked to be rich in hits.
ERK EGF block: EGF-driven ERK pathway inhibition; HEK293-V1b, EGF-stimulated phospho-ERK AlphaScreen; Potency, µM (highest dose often 11.5 µM), inactives show at the top dose activity change, negative = inhibition, usual class: inhibitors; 0.41% of 130,000 active;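 also: potency is read from the fitted curve at half-maximal effect; plate controls were stimulated vehicle wells for no effect and unstimulated vehicle basal for full effect; nearly all actives have a fitted effect of over 55% in size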
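Stably V1b-transfected HEK293 cells; 30 min compound, then EGF 25 nM final for 5 min at 37C; 10 min lysis; phospho-ERK by AlphaScreen after 5 hr beads at room temperature.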
cRaf kinase inh: blocks human c-Raf kinase activity; shares compounds with ERK EGF block; c-Raf kinase inhibition, homogeneous biochemical assay; activity change, negative = inhibition, % at 76.9 µM; 70 tested, under 10 active
MEK1 kinase inh: blocks human MEK1 kinase activity in ERK pathway follow-up; shares compounds with ERK EGF block; AID 1732; Potency, µM (highest dose often 76.9 µM), without a hit: at the highest dose activity change, negative = inhibition, most hits filed as inhibitors; homogeneous MEK kinase activity assay, ERK pathway; 70 tested, under 10 active
Target sequence (Q02750 whole entry, looked up): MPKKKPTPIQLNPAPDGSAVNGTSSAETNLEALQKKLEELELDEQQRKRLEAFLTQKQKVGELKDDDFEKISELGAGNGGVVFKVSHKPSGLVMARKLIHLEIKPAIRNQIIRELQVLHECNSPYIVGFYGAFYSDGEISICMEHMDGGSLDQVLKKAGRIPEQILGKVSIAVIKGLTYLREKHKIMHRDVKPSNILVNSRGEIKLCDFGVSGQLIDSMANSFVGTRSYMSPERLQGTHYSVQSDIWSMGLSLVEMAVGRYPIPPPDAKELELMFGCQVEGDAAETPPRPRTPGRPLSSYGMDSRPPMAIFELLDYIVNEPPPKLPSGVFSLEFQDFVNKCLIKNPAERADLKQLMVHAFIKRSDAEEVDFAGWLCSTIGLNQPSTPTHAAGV
An asterisk follows results filed as active; ? = inconclusive; · = no result shown; [ ] = another dose, or the depositor's remark. Calls follow the shape of the dose curve; as a rule, active = well fitted curve in the direction sought with a large enough effect; inconclusive = small, poorly fitted or top-dose-only effect, or another doubt; inactive = no such curve, though single readings can be large; an effect the other way counts as inactive or inconclusive.

SMILES	ERK EGF block	others
CC(Cc1ccc(O)cc1)NCC(O)c1cc(O)cc(O)c1 (centres undefined)	13.2%
CC12CC[C@H]3[C@@H](CCC4(O)C[C@H](O)CCC34/C=N/NC(=O)c3ccccc3O)C1(O)CCC2C1=CC(=O)OC1 (some centres undefined)	-0.6%[57.5 µM]
CC(C)n1c(O)c(C=NCc2cccnc2)c(=O)[nH]c1=S	-1.3%[57.5 µM]
NCC(=O)c1ccccc1	20.9%
Cc1cccc(-n2c(-c3cccs3)nc3ccccc3c2=O)c1	12.2%
Cc1ccc(/C=C2\C(=O)NC(=S)N(c3ccc(F)cc3)C2=O)s1	4.6%
COc1cc(C=C2C(=O)NC(=O)NC2=O)cc(OC)c1OC	-11.5%[57.5 µM]
Cc1cc(/C=C2/C(=O)NC(=O)N(Cc3ccco3)C2=O)c(C)n1-c1ccccc1	5.5%
O=c1cccc2n1CC1CC2CN(CCO)C1 (centres undefined)	1.5%
CC(=O)[C@@H]1CC[C@@H]2[C@@H]3CCC4=CC(=O)CC[C@@]4(C)[C@H]3CC[C@]21C	-6.6%[25.7 µM]
COc1ccc(-c2nc3ccccc3c(=O)n2-c2ccc(OC)cc2)cc1	-12.8%
CCCC[N+]12CCC(CC1)C(=C(c1ccccc1)c1ccccc1)C2	8.5%
CC(C)CCCC1(C)C=Cc2c(O)c3c(c(CCC(C)C)c2O1)OC12C(CC4CC1C(C)(C)OC2(CCC(C)C(=O)O)C4O)C3=O (centres undefined)	5.4%
Cc1nc2c(=O)n(C)c(=O)nc-2n(C)n1	22.1%	cRaf kinase inh=?;MEK1 kinase inh=?
C[C@@H]1C[C@@H](O)[C@@]2(O)[C@]13CC(=O)OC[C@]2(C)[C@@](C)(O)C(=O)C3	-4.7%
CC(N)[C@H](O)c1ccccc1 (some centres undefined)	21.8%
Cn1nc(-c2ccccc2)nc2c(=O)n(C)c(=O)nc1-2	·	cRaf kinase inh=?;MEK1 kinase inh=0.708µM*
CC(C)=CCCC1(C)C=Cc2c(O)c3c(c(CC=C(C)C)c2O1)OC12C(=CC4CC1C(C)(C)OC2(C/C=C(/C)C(=O)O)C4=O)C3=O (centres undefined)	15.8µM*

Source: PubChem
